Assay [1] has as its target T1, SALL4 ZFC4 R900W (HT-SELEX) (Mus musculus, UniProt Q8BX22 870-940, R900W).
T1 sequence: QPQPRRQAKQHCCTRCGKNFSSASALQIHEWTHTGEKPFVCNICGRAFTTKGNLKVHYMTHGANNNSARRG
Briefly: HT-SELEX; high values mean tight binding. The conditions noted are these: protein: recombinant; vector His6-GST; dsDNA, one strand shown. In outline:
(§1)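 Each canonical k-mer's binding signal is its read fraction expressed as fold change over the initial random library. Reads came from MiSeq sequencing, scanned for 6-mers, after up to 6 triplicate cycles in which purified recombinant mouse SALL4 zinc finger cluster 4 (residues 870–940, 1 µg) bound library DNA (1.5 µg first cycle, 200 ng later) in 100 µl of 10 mM Tris–HCl pH 7.5, 50 mM NaCl, poly(dI-dC), DTT for 10 min at room temperature. Complexes were then Ni2+ bead-captured, washed, PCR-amplified and reselected.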

Assay [2] concerns the target T2, SALL4 ZFC4 G921D (HT-SELEX) (Mus musculus, UniProt Q8BX22 870-940, G921D).
T2 sequence: T1 sequence with W31R, G52D
The experiment in a line: HT-SELEX; high values mean tight binding. The conditions noted are these: protein: recombinant; vector His6-GST; dsDNA, one strand shown. In a few lines: as §1

Positions count from the first letter of the chain named.

TCGGCA: the binding signal was 0.208 ± 0.0109 fold-change vs cycle 0 in assay [1] and 0.351 ± 0.0637 fold-change vs cycle 0 in assay [2].
Consider ACGCCC, for which the binding signal in assay [1] turned out to be 0.137 ± 0.0108 fold-change vs cycle 0; in assay [2], 0.25 ± 0.0577 fold-change vs cycle 0.
Taken in the same sequence, the figures for CACCGC were 0.132 ± 0.00669 fold-change vs cycle 0 and 0.239 ± 0.0797 fold-change vs cycle 0.
Consider CCAGGC, for which the binding signal came out at 0.174 ± 0.0159 fold-change vs cycle 0 in assay [1] and 0.302 ± 0.0679 fold-change vs cycle 0 in assay [2].
Take CCGACA: the binding signal in assay [1] turned out to be 0.311 ± 0.0211 fold-change vs cycle 0; in assay [2] it was 0.462 ± 0.0665 fold-change vs cycle 0.
Taken in the same sequence, the figures for CTTCGC were 0.34 ± 0.0357 fold-change vs cycle 0 and 0.455 ± 0.0772 fold-change vs cycle 0.
Taken in the same sequence, the figures for CCTGCG were 0.145 ± 0.0224 fold-change vs cycle 0 and 0.246 ± 0.0829 fold-change vs cycle 0.
As to CGCATC, the binding signal came out at 0.304 ± 0.00796 fold-change vs cycle 0 in assay [1] and 0.441 ± 0.0726 fold-change vs cycle 0 in assay [2].
As for AAGCCG, the values for the binding signal in assay [1] and in assay [2] were 0.241 ± 0.0209 fold-change vs cycle 0 and 0.357 ± 0.0555 fold-change vs cycle 0, respectively.
With GAACGC, the binding signal in assay [1] is 0.308 ± 0.012 fold-change vs cycle 0; in assay [2], 0.446 ± 0.0568 fold-change vs cycle 0.
In the case of CGCTCC, the binding signal is 0.165 ± 0.00419 fold-change vs cycle 0 in assay [1] and 0.29 ± 0.0821 fold-change vs cycle 0 in assay [2].
As for CACCGG, the values for the binding signal in assay [1] and in assay [2] were 0.216 ± 0.0195 fold-change vs cycle 0 and 0.331 ± 0.0683 fold-change vs cycle 0, respectively.
On to ATCGGC, for which the binding signal in assay [1] was 0.223 ± 0.00552 fold-change vs cycle 0; in assay [2] it was 0.362 ± 0.0707 fold-change vs cycle 0.
For GGCACA, the binding signal in assay [1] amounted to 0.256 ± 0.0249 fold-change vs cycle 0; in assay [2] it was 0.414 ± 0.0716 fold-change vs cycle 0.
Consider CGACCC, for which the results for the binding signal in assay [1] and in assay [2] were 0.172 ± 0.00839 fold-change vs cycle 0 and 0.317 ± 0.0852 fold-change vs cycle 0, respectively.
Turning to CAGGCC, the results for the binding signal in assay [1] and in assay [2] were 0.16 ± 0.0134 fold-change vs cycle 0 and 0.277 ± 0.0643 fold-change vs cycle 0, respectively.
For the sequence AACCGC, the results for the binding signal in assay [1] and in assay [2] were 0.258 ± 0.0187 fold-change vs cycle 0 and 0.396 ± 0.0835 fold-change vs cycle 0, respectively.
In the case of CGCTAC, the binding signal stood at 0.3 ± 0.026 fold-change vs cycle 0 in assay [1] and 0.426 ± 0.0556 fold-change vs cycle 0 in assay [2].
Regarding ACCCCC, the binding signal is 0.324 ± 0.0114 fold-change vs cycle 0 in assay [1] and 0.419 ± 0.0596 fold-change vs cycle 0 in assay [2].
As to GAACTA, the binding signal in assay [1] came to 1.48 ± 0.0646 fold-change vs cycle 0; in assay [2] it was 1.37 ± 0.112 fold-change vs cycle 0.
Turning to CCGCAG, the binding signal was 0.123 ± 0.0191 fold-change vs cycle 0 in assay [1] and 0.234 ± 0.0772 fold-change vs cycle 0 in assay [2].
Regarding CCGCGG, the binding signal in assay [1] is 0.0426 ± 0.00565 fold-change vs cycle 0; in assay [2], 0.128 ± 0.0621 fold-change vs cycle 0.
With GCATTA, the binding signal in assay [1] was found to be 1.09 ± 0.0461 fold-change vs cycle 0; in assay [2], 1.15 ± 0.019 fold-change vs cycle 0.
For the sequence AAGGGC, the binding signal in assay [1] was found to be 0.343 ± 0.00573 fold-change vs cycle 0; in assay [2], 0.488 ± 0.064 fold-change vs cycle 0.
AGGCGG: the results for the binding signal in assay [1] and in assay [2] were 0.136 ± 0.00959 fold-change vs cycle 0 and 0.264 ± 0.0731 fold-change vs cycle 0, respectively.
The matching figures for CGCAGC: 0.0883 ± 0.014 fold-change vs cycle 0 and 0.191 ± 0.0678 fold-change vs cycle 0.
Taken in the same sequence, the figures for CACGCG were 0.116 ± 0.0104 fold-change vs cycle 0 and 0.214 ± 0.0541 fold-change vs cycle 0.
Consider CGGGTC, for which the binding signal in assay [1] amounted to 0.212 ± 0.0149 fold-change vs cycle 0; in assay [2] it was 0.342 ± 0.0694 fold-change vs cycle 0.
Take CGCGAA: the values for the binding signal in assay [1] and in assay [2] were 0.201 ± 0.0239 fold-change vs cycle 0 and 0.315 ± 0.0749 fold-change vs cycle 0, respectively.
Consider CGCCAG, for which the values for the binding signal in assay [1] and in assay [2] were 0.103 ± 0.00325 fold-change vs cycle 0 and 0.214 ± 0.0676 fold-change vs cycle 0, respectively.
For GTGCGA, the figures for the binding signal in assay [1] and in assay [2] were 0.265 ± 0.00784 fold-change vs cycle 0 and 0.4 ± 0.0639 fold-change vs cycle 0, respectively.
Regarding GCGACC, the values for the binding signal in assay [1] and in assay [2] were 0.112 ± 0.0125 fold-change vs cycle 0 and 0.237 ± 0.0806 fold-change vs cycle 0, respectively.
The matching figures for AAGGCG: 0.265 ± 0.014 fold-change vs cycle 0 and 0.425 ± 0.0847 fold-change vs cycle 0.
Consider GCCAGA, for which the binding signal in assay [1] stood at 0.289 ± 0.0233 fold-change vs cycle 0; in assay [2], 0.414 ± 0.0657 fold-change vs cycle 0.
For AGCGCT, the binding signal in assay [1] was determined as 0.189 ± 0.0213 fold-change vs cycle 0; in assay [2], 0.343 ± 0.109 fold-change vs cycle 0.
For the sequence ACCGCG, the binding signal was 0.099 ± 0.00138 fold-change vs cycle 0 in assay [1] and 0.205 ± 0.0665 fold-change vs cycle 0 in assay [2].
For the sequence CATCGC, the binding signal in assay [1] came out at 0.317 ± 0.0166 fold-change vs cycle 0; in assay [2], 0.45 ± 0.0668 fold-change vs cycle 0.
On to GCTGCA, for which the binding signal in assay [1] is 0.256 ± 0.0235 fold-change vs cycle 0; in assay [2], 0.379 ± 0.0774 fold-change vs cycle 0.
Regarding CGCTAG, the binding signal in assay [1] was determined as 0.338 ± 0.0234 fold-change vs cycle 0; in assay [2], 0.465 ± 0.071 fold-change vs cycle 0.
For the sequence GCTGCC, the binding signal in assay [1] is 0.109 ± 0.0113 fold-change vs cycle 0; in assay [2] it was 0.217 ± 0.0947 fold-change vs cycle 0.
Taken in the same sequence, the figures for AACGCC were 0.242 ± 0.0243 fold-change vs cycle 0 and 0.377 ± 0.0751 fold-change vs cycle 0.
The matching figures for GACCCC: 0.276 ± 0.00974 fold-change vs cycle 0 and 0.391 ± 0.051 fold-change vs cycle 0.
For the sequence CGAAGC, the binding signal worked out at 0.325 ± 0.00517 fold-change vs cycle 0 in assay [1] and 0.474 ± 0.0622 fold-change vs cycle 0 in assay [2].
The matching figures for CGCTCA: 0.311 ± 0.0311 fold-change vs cycle 0 and 0.445 ± 0.0603 fold-change vs cycle 0.
AGTCGG: the figures for the binding signal in assay [1] and in assay [2] were 0.367 ± 0.00833 fold-change vs cycle 0 and 0.499 ± 0.0416 fold-change vs cycle 0, respectively.
Regarding ACAGCG, the binding signal came to 0.265 ± 0.00461 fold-change vs cycle 0 in assay [1] and 0.381 ± 0.0624 fold-change vs cycle 0 in assay [2].
GCTCCC: the binding signal in assay [1] stood at 0.239 ± 0.0043 fold-change vs cycle 0; in assay [2] it was 0.357 ± 0.0785 fold-change vs cycle 0.
Consider AGCCAG, for which the binding signal in assay [1] was determined as 0.361 ± 0.0134 fold-change vs cycle 0; in assay [2] it was 0.485 ± 0.0483 fold-change vs cycle 0.
GGAGCC: the binding signal in assay [1] came out at 0.187 ± 0.00654 fold-change vs cycle 0; in assay [2] it was 0.319 ± 0.0566 fold-change vs cycle 0.
As for CGGCAG, the binding signal in assay [1] was 0.106 ± 0.00823 fold-change vs cycle 0; in assay [2] it was 0.214 ± 0.0627 fold-change vs cycle 0.
As for GAGCGA, the binding signal in assay [1] stood at 0.326 ± 0.0151 fold-change vs cycle 0; in assay [2], 0.483 ± 0.0727 fold-change vs cycle 0.
The matching figures for CAGGCA: 0.348 ± 0.0149 fold-change vs cycle 0 and 0.477 ± 0.0613 fold-change vs cycle 0.
Taken in the same sequence, the figures for GCGTAC were 0.308 ± 0.00417 fold-change vs cycle 0 and 0.455 ± 0.0643 fold-change vs cycle 0.
As to CTGGCC, the binding signal in assay [1] turned out to be 0.139 ± 0.00982 fold-change vs cycle 0; in assay [2] it was 0.255 ± 0.0712 fold-change vs cycle 0.
On to CACGGG, for which the binding signal in assay [1] came out at 0.253 ± 0.0129 fold-change vs cycle 0; in assay [2], 0.366 ± 0.0584 fold-change vs cycle 0.
Taken in the same sequence, the figures for ACGCAG were 0.305 ± 0.0196 fold-change vs cycle 0 and 0.422 ± 0.0649 fold-change vs cycle 0.
Take GACCGC: the binding signal turned out to be 0.124 ± 0.0133 fold-change vs cycle 0 in assay [1] and 0.245 ± 0.0713 fold-change vs cycle 0 in assay [2].
For the sequence CCGGCA, the binding signal in assay [1] was determined as 0.108 ± 0.00217 fold-change vs cycle 0; in assay [2], 0.221 ± 0.0662 fold-change vs cycle 0.
GCCCAA: the binding signal amounted to 0.245 ± 0.0152 fold-change vs cycle 0 in assay [1] and 0.387 ± 0.0671 fold-change vs cycle 0 in assay [2].
For GCCAAC, the results for the binding signal in assay [1] and in assay [2] were 0.279 ± 0.0168 fold-change vs cycle 0 and 0.415 ± 0.0905 fold-change vs cycle 0, respectively.

These data come from publication PMC9838217, “Structure of SALL4 zinc finger domain reveals link between AT-rich DNA binding and Okihiro syndrome”.
